IL-1B inflam inh = blocks inflammasome-driven IL-1 beta release. activity change, % at 57.5 µM. THP-1 LPS/ATP IL-1B secretion, AlphaLISA, 16 h; active compounds read low. hit rate 4.7% among 360,000; in the data active = activity change below about -50%; inconclusive = mostly about -30% to -49%; also: % is scaled to controls: 0 for no effect and ±100 for the full control effect
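THP-1 cells pretreated 1 hr with compounds (up to 57.5 uM final), then stimulated with LPS (250 ng/mL final) plus ATP (1.25 mM final); secreted IL-1B measured by AlphaLISA after 16 hr, decreased signal indicating inhibition.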
DT40 TDP1 CPT = growth inhibition of DT40 Tdp1-/-;hTDP1 cells with camptothecin (screen for TDP1 inhibitors) | AID 686979 | hit rate 12% among 420,000 | chicken DT40 Tdp1-/-;hTDP1 cells + 20 nM CPT, ATP luminescence, 48 h | Potency, µM (titrated, usually from 46.2 µM), for inactives: top-dose activity change, negative = growth inhibition, actives largely listed as inhibitors; also: potency is read from the fitted curve at half-maximal effect; % is scaled to controls: 0 for no effect and ±100 for the full control effect; nearly all actives have a fitted effect of over 55% in size
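Cell growth measured by CellTiter-Glo luminescence after a minimum 48 h, 37 C compound exposure with 20 nM CPT in Tdp1-knockout DT40 cells stably expressing hTDP1, seeded 400/well; qHTS titration format.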
HepG2 viability = kills HepG2 cells in TGF-b inhibitor counter-screen; HepG2 CAGA-GFP viability, ATP luminescence, 18 h; Potency, µM (titrated, usually from 46.1 µM), for inactives: at the highest dose activity change, negative = cytotoxicity, actives largely listed as cytotoxic; hit rate 0.76% among 410,000; AID 588856; also: potency is read from the fitted curve at half-maximal effect
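HepG2 CAGA-GFP cells (1000/well, DMEM with 1% FBS) received compound, then TGF-beta at 500 pg/mL final, and were incubated 18 hours at 37 degrees C. Viability was read by CellTiter-Glo luminescence. Media-only wells were set as complete cell-killing and DMSO as no toxicity.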
DT40 TDP1 no CPT = qHTS for Inhibitors of human tyrosyl-DNA phosphodiesterase 1 (TDP1): qHTS in cells in absence of CPT. Potency, µM (titrated, usually from 46.2 µM), inactives show top-dose activity change, negative = growth inhibition, most hits filed as inhibitors. AID 686978, 2013. DT40 Tdp1-/- hTDP1 cells, no CPT, ATP luminescence, 48 h. hit rate 15% among 420,000; also: potency is read from the fitted curve at half-maximal effect; % is scaled to controls: 0 for no effect and ±100 for the full control effect; nearly all actives have a fitted effect of over 55% in size
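Camptothecin absent (DMSO only). Human TDP1-complemented DT40 knockout cells, 400 cells/well, 37 °C for minimum 48 hr; ATP measured via CellTiter-Glo, 30 min dark incubation, luminescence.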
S-ASM inh = inhibitors of human secretory acid sphingomyelinase. placental ASM, HMU-PC fluorogenic substrate, 60 min. Potency, µM (top dose mostly 57.5 µM), for inactives: at the top dose activity change, negative = inhibition, hits mostly inhibitors. hit rate 0.006% among 340,000; also: potency is read from the fitted curve at half-maximal effect
Target sequence (P17405 47-631 limits assumed): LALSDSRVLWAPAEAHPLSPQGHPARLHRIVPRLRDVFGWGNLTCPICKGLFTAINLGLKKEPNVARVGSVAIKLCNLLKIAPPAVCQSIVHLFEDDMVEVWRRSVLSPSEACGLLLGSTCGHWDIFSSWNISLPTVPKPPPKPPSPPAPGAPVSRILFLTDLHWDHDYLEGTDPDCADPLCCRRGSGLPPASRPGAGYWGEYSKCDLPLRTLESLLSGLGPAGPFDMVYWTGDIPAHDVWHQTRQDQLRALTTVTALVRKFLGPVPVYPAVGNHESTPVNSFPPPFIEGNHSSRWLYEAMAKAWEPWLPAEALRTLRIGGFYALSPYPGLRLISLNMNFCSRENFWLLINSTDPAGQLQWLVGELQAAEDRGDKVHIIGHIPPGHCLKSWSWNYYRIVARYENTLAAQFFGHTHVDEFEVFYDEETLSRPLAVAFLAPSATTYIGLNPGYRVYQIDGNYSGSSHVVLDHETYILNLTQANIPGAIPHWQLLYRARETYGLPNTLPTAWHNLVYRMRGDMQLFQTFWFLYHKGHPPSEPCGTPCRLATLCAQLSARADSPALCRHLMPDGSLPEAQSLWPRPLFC
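Human placenta-derived ASM preincubated with compound 10 min at room temperature, then reacted with 9 uM (final) fluorogenic HMU-PC substrate for 60 min at 37 C. Stop solution raises pH to 10; fluorescence read at Ex 386/Em 447 nm.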
TGFb SMAD3 inh = TGF-b pathway inhibition; HepG2 CAGA-GFP TGF-b/SMAD3 reporter, GFP fluorescence, 18 h; TGF-beta stimulated, 500 pg/mL final; Potency, µM (doses to about 46.1 µM), without a hit: at the highest dose activity, negative = inhibition, actives largely listed as inhibitors; hit rate 1.2% among 410,000; AID 588855; also: potency is read from the fitted curve at half-maximal effect; % is scaled to controls: 0 for no effect and ±100 for the full control effect; nearly all actives have a fitted effect of over 65% in size
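GFP signal (ex488/em500-530) from TGF-beta-stimulated HEPG2 CAGA-GFP cells, 500 pg/mL final, 18 h at 37 degrees C in DMEM plus 1% FBS, normalized to unstimulated and DMSO-stimulated controls.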
* marks the source's active call; other numbers are inactive results; ? = inconclusive; . = no result given; [ ] = another dose, or the depositor's remark. In the library only some 19% were active in any assay of this set; here they are far more common. Unless noted, calls follow the shape of the dose curve; as a rule, active = well fitted curve in the direction sought with a large enough effect; inconclusive = small, poorly fitted or top-dose-only effect, or another doubt; inactive = no such curve, though single readings can be large; an effect the other way counts as inactive or inconclusive.

SMILES	IL-1B inflam inh	DT40 TDP1 CPT	HepG2 viability	DT40 TDP1 no CPT	S-ASM inh	TGFb SMAD3 inh
COc1ccc(C)cc1Nc1ncnc2c1c(-c1ccccc1)cn2-c1ccc(C)cc1	.	0.7%	12.0%	-21.6%	.	-3.3%
CN(c1ccc(C(=O)Nc2ccccc2Sc2ccccc2)cc1)S(C)(=O)=O	-9.4	?	-7.5%	20.6µM*	-17.4%	-16.1%
Cc1ccccc1-n1c(C)cc(/C=C(\C#N)C(=O)NCC2CCCO2)c1C (stereo not given)	-9.5	?	-23.5%	11.6µM*	11.3%	-29.6%
Cc1cc(C)c2nc(C)cc(Nc3ccc(C(=O)N4CCOCC4)cc3)c2c1	-64.9*	5.2%	-0.3%	-22.8%	6.9%	-0.7%
COc1ccc(O)c(/C=N/NC(=O)CCC(=O)Nc2cccc(C)c2)c1	112.8	20.6µM*	-6.5%	20.6µM*	46.0%	5.2%
COc1cccc(NC(=O)C(Sc2nnc(Nc3ccccc3C)s2)c2ccccc2)c1 (stereo not given)	-50.6*	16.4µM*	0.9%	20.6µM*	-13.0%	?
Cc1ccc(S(=O)(=O)N2C[C@H]3N(C(=O)OC(C)C)N(C(=O)OC(C)C)C[C@H](OC(=O)NCc4ccccc4)[C@@]3(O)C2)cc1	-9.6	20.6µM*	-7.0%	20.6µM*	.	?
CC(C)CNC(=O)COC(=O)c1c2c(nc3ccccc13)/C(=C\c1cccs1)CC2	-4.6	?	-31.1%	20.6µM*	442.5%	-12.6%
COC(=O)c1ccc(NC(=O)CN2CCN(CCO)CC2)cc1	6.2	-12.2%	-9.3%	-2.9%	1.1%	-6.3%
COC(=O)c1sc(NC(=O)c2cc3c(s2)CCCC3)nc1C	-52.4*	-15.7%	-17.1%	20.6µM*	-0.6%	1.7%
Cc1nn(-c2ccc(F)cc2)c(C)c1CN1CCN(CCc2ccccc2)C(CCO)C1 (stereo not given)	-1.8	?	-20.4%	?	4.9%	-21.3%
C#CCOc1c(Br)cc(C2C(C(=O)OC)=C(C)NC3=C2C(=O)c2ccccc23)cc1OCC (stereo not given)	.	?	-0.1%	5.8µM*	.	-20.2%
COCCn1c(-c2ccc(Br)cc2)csc1=Nc1cccnc1	-78.5*	16.4µM*	-6.2%	18.4µM*	-2.8%	?
Cc1cc(C(C)(C)C)cc(C)c1CCNC(=O)c1c(C)noc1C	-5.0	29.1µM*	-0.9%	25.9µM*	-4.0%	-9.7%
Clc1ccc(CN2C3=NCCN3c3ccccc32)cc1	?	13µM*	-0.5%	?	-2.9%	33.1%
Cc1cc2nc(-c3ccccc3)c(CC3CCCCC3)n2c(C)c1Br	33.1	23.1µM*	.	14.6µM*	.	.
Cc1cc(Cl)ccc1OCC(=O)OCC(=O)NC1CCS(=O)(=O)C1 (stereo not given)	6.4	-0.4%	6.7%	14.1%	5.5%	9.2%
COc1cc2c(cc1OC)C(c1ccccc1Cl)N(C)CC2 (stereo not given)	0.0	?	12.5%	-22.4%	2.7%	13.1%
CCOc1ccc(-c2cc(C(=O)N3CCCC3)c3ccccc3n2)cc1	1.0	?	3.1%	23.1µM*	16.3%	-1.9%
N#CCSc1ccccc1NC(=O)COC(=O)CCN1C(=O)C2CC=CCC2C1=O (stereo not given)	17.9	4.6%	-27.2%	-0.2%	3.9%	4.1%
Cn1c(Cn2nnc3ccccc32)nnc1SCC(=O)N1c2ccccc2CCc2ccccc21	-12.7	23.1µM*	8.3%	?	-2.8%	?
NC(=O)N/N=C/c1ccc(-c2ccc([N+](=O)[O-])cc2)o1	-20.1	13.1%	-21.6%	?	6.4%	-29.5%
O=c1oc2ccccc2cc1-c1cn2cc(Cc3ccc(Cl)cc3)sc2n1	.	3.26µM*	0.1%	2.59µM*	.	2.5%
O=C(c1ccc(N2CCC(NCCCn3ncc4ccccc43)CC2)cc1)N1CCOCC1	.	6.8%[9.04 µM]	.	-13.3%	.	.
CCOC(=O)c1cnc2cc(-c3ccc(C(C)(C)C)cc3)nn2c1N	21.7	?	2.1%	?	11.4%	20.6%
SMILES	IL-1B inflam inh	DT40 TDP1 CPT	HepG2 viability	DT40 TDP1 no CPT	S-ASM inh	TGFb SMAD3 inh
Cc1cnn(CCC(=O)NNC(=S)Nc2ccccc2)c1	9.8	11.2µM*	11.6%	17.8µM*	4.3%	?
CCOC(=O)C1CCN(C(=O)c2ccc3c(c2)sc2nc(-c4ccc(C)cc4)cn23)CC1	.	-27.2%	-74.3%	?	.	?
O=C1c2ccccc2C(c2nnnn2-c2ccc3c(c2)OCCO3)N1CCc1c[nH]c2ccccc12 (stereo not given)	26.8	18.4µM*	.	14.6µM*	.	.
COCc1ccc(CN2CCc3c([nH]c4ccccc34)C2C(C)(C)C)o1 (stereo not given)	-52.6*	?	-14.5%	?	23.3%	?
COCCNc1ncnc2c1cnn2Cc1ccccc1Cl	1.7	?	-17.8%	18.4µM*	-1.1%	2.0%
CC(C)c1ccc(N(C(=O)c2cc3ccccc3oc2=O)C2C=CS(=O)(=O)C2)cc1 (stereo not given)	-5.4	?	-0.2%	13µM*	2.4%	0.0%
Cc1ccc(-c2nnc(SCc3ccc(C#N)cc3)n2Cc2ccco2)cc1	-16.6	25.9µM*	-10.0%	?	-0.5%	?
Cc1ccc(NC(=O)Nc2ccc(C(=O)N3CCOCC3)cc2)cc1	-10.4	-1.7%	-5.2%	?	-1.1%	-10.3%
O=C(CSc1ccc(Br)cc1)N1CCN(C(=O)c2ccco2)CC1	-11.5	-2.7%	7.9%	-7.1%	0.8%	-12.5%
Cc1csc(=O)n1CC(=O)OCC(=O)c1c(N)n(CC(C)C)c(=O)n(C)c1=O	11.9	?	5.0%	23.1µM*	1.1%	?
Cc1ccc(C(=O)Nc2ccccc2Sc2ccccc2)cc1	25.1	6.7%	13.5%	-2.7%	5.8%	20.6%
N=c1ccn(Cc2cccc(F)c2)cc1	14.9	?	-3.3%	18.4µM*	-0.9%	-15.7%
O=C(NC(=S)NCc1ccccc1)C1CCCCC1	30.6	18.4µM*	-28.3%	20.6µM*	-0.6%	0.0%
C=CCn1c(SCC(=O)Nc2cc(Cl)ccc2C(=O)O)nc2sc(C)c(C)c2c1=O	22.4	-12.0%	7.9%	-6.3%	8.2%	10.4%
COc1cc(/C=C/C(=O)OCC(=O)NC(=O)C2COc3ccccc3O2)ccc1OC(F)F (stereo not given)	1.9	-3.9%	7.7%	14.2%	-1.1%	25.3%
CCOC(=O)CN(C(=O)COc1nc(-c2ccccc2)cc(C)c1C#N)c1ccccc1C	49.4	16.4µM*	11.6%	10.3µM*	-2.1%	2.2%
Cc1cc2cc(CCNC(=O)C(C)C)c(=O)[nH]c2cc1C	4.7	-3.8%	2.0%	-21.8%	-0.8%	3.7%
O=C(NCCCOC(=O)c1ccccc1)c1ccccc1	7.4	-9.1%	5.6%	-4.2%	0.9%	1.8%

Source: PubChem BioAssay (National Center for Advancing Translational Sciences (NCATS))
